# Tests used:
# Test in all cases: DAPPL (digital affinity profiling via proximity ligation, sequencing); 10 mM Tris-HCl pH 7.5, 50 mM NaCl, 1 mM DTT, 4% glycerol, room temperature, 30 min; GST-TFs on glutathione beads, 16-mer random dsDNA library, 0.1% formaldehyde crosslink after washing; high values mean tight binding
# Details in all cases: protein: recombinant; tags: N-terminal GST; dsDNA, one strand shown
# FLI1 = molecular target: T1, FLI1 (Homo sapiens, UniProt Q01543 1-452)
# T1 sequence: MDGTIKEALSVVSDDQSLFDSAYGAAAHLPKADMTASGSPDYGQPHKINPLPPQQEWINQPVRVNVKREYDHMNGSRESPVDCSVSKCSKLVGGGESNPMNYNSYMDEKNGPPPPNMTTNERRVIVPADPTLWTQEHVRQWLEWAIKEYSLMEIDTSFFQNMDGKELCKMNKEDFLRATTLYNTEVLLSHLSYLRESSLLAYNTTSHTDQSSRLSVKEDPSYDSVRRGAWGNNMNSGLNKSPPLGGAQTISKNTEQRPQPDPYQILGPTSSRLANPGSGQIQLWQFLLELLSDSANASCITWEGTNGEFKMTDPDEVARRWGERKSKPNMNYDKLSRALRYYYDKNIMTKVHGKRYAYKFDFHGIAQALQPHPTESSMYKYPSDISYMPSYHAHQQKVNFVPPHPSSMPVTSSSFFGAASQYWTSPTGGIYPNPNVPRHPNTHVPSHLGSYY
# Method in brief: (§1)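 Pools were built from human transcription factors expressed in yeast as GST fusions, captured on glutathione beads and DNA-barcoded, along with a tag-only sample. Incubation with 200 nmole of a 16-mer random double-stranded DNA library lasted 30 min at room temperature in Tris/NaCl/DTT/glycerol buffer, and was followed by washing, 0.1% formaldehyde crosslinking, proximity ligation, PCR amplification and Illumina NextSeq500 sequencing. Binding signal is the quotient of each hexamer's read frequency for a factor and its frequency for the tag-only sample.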
# ELK1 = molecular target: T2, ELK1 (Homo sapiens, UniProt P19419 1-428)
# T2 sequence: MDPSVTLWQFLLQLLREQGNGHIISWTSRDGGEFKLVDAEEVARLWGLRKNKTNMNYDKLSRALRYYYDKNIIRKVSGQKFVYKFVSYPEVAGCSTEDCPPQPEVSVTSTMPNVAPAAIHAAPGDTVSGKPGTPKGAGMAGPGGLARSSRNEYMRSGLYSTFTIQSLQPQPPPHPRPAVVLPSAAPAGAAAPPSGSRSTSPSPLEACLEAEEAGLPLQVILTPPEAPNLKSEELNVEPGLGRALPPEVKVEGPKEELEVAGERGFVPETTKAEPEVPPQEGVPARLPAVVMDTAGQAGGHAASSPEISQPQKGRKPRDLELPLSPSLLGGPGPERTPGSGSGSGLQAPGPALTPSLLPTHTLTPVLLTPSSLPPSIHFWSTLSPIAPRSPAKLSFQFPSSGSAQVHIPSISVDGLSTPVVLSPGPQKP
# Method in brief: as §1
# GABPA = molecular target: T3, GABPA (Homo sapiens, UniProt Q06546 1-454)
# T3 sequence: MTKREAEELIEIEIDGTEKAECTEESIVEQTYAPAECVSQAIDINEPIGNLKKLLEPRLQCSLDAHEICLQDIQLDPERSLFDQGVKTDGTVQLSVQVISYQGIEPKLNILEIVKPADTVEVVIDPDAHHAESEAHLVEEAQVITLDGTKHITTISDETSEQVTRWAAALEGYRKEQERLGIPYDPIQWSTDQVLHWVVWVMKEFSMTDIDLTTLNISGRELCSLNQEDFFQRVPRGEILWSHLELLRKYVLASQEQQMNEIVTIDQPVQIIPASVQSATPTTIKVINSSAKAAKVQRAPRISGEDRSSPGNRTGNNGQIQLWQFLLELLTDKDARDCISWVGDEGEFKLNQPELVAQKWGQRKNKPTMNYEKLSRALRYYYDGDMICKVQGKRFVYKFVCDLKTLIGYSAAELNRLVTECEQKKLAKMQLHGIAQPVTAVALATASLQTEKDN
# Method in brief: as §1
# ERG = molecular target: T4, ERG (Homo sapiens, UniProt P11308 1-479)
# T4 sequence: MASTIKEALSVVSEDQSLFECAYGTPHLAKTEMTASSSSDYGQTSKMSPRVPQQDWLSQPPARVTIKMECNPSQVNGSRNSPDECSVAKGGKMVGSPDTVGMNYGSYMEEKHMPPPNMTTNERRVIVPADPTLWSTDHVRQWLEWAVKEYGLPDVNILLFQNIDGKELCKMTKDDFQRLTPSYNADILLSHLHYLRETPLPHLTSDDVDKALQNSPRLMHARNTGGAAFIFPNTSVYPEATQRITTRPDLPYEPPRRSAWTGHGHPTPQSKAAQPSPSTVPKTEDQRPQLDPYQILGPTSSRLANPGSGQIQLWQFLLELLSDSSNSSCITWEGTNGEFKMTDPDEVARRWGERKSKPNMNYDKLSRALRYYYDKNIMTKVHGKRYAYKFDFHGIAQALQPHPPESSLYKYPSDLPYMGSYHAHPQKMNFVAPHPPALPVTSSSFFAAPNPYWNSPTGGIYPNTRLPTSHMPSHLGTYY
# Method in brief: as §1
# ELF1 = ELF1 (Homo sapiens, UniProt P32519 1-619)
# Method in brief: as §1
# EHF = molecular target: T5, EHF (Homo sapiens, UniProt Q9NZC4 1-300)
# T5 sequence: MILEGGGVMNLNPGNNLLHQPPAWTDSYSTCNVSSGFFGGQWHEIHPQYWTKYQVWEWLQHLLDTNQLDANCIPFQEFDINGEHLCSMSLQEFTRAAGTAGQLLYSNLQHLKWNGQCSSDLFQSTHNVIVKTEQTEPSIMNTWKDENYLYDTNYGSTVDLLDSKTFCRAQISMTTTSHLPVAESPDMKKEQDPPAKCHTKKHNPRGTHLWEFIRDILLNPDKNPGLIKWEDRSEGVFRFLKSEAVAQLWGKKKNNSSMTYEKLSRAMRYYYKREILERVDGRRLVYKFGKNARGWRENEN
# Method in brief: as §1
# SPI1 = SPI1 (Homo sapiens, UniProt P17947 1-270)
# Method in brief: as §1
# SPIB = SPIB (Homo sapiens, UniProt Q01892 1-262)
# Method in brief: as §1
# FEV = molecular target: T6, FEV (Homo sapiens, UniProt Q99581 1-238)
# T6 sequence: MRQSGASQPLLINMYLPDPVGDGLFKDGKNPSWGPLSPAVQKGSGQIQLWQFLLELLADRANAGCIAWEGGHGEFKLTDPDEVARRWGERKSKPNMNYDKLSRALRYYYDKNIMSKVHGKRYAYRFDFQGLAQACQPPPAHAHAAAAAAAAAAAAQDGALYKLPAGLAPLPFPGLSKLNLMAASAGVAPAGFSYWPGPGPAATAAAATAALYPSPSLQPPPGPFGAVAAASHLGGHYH
# Method in brief: as §1
# ETV5 = ETV5 (Homo sapiens, UniProt P41161 1-510)
# Method in brief: as §1
# ELF4 = ELF4 (Homo sapiens, UniProt Q99607 1-663)
# Method in brief: as §1
# ETV2 = molecular target: T7, ETV2 (Homo sapiens, UniProt O00321 1-342)
# T7 sequence: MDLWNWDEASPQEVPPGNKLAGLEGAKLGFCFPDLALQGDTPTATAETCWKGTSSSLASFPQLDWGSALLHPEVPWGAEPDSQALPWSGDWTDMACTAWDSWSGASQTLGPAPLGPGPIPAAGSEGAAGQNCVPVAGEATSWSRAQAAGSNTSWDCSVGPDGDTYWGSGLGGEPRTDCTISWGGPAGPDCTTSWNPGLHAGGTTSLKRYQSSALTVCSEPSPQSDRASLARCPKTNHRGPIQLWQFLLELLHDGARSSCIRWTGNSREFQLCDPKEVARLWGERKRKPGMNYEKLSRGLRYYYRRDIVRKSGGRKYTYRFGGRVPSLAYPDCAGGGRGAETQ
# Method in brief: as §1
# ELF3 = molecular target: T8, ELF3 (Homo sapiens, UniProt P78545 1-371)
# T8 sequence: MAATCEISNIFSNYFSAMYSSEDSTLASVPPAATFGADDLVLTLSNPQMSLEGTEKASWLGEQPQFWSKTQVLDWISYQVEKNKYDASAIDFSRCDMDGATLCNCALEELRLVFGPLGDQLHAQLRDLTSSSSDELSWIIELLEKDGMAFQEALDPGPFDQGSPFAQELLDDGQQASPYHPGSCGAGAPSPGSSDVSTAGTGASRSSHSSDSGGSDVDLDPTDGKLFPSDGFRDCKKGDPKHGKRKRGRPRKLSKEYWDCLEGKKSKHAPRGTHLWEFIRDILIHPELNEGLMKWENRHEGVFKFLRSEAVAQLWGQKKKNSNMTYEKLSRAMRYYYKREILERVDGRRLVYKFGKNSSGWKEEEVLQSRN
# Method in brief: as §1
# ETV1 = ETV1 (Homo sapiens, UniProt P50549 1-477)
# Method in brief: as §1
# ERF = molecular target: T9, ERF (Homo sapiens, UniProt P50548 1-548)
# T9 sequence: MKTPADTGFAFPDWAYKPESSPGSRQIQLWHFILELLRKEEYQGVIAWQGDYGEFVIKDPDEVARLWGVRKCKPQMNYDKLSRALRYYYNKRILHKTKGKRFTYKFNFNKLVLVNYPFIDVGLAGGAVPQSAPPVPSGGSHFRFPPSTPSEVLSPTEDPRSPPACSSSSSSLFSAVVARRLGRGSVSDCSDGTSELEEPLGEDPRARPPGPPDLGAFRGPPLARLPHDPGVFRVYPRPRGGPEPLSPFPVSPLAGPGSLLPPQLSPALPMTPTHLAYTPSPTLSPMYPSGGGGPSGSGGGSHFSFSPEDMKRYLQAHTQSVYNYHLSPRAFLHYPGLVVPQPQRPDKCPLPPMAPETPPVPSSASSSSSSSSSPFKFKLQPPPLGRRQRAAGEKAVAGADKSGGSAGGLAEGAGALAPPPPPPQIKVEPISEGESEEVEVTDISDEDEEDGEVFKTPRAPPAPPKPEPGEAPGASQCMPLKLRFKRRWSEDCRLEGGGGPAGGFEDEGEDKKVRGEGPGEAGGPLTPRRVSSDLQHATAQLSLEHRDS
# Method in brief: as §1
# ETV3L = molecular target: T10, ETV3L (Homo sapiens, UniProt Q6ZN32 1-361)
# T10 sequence: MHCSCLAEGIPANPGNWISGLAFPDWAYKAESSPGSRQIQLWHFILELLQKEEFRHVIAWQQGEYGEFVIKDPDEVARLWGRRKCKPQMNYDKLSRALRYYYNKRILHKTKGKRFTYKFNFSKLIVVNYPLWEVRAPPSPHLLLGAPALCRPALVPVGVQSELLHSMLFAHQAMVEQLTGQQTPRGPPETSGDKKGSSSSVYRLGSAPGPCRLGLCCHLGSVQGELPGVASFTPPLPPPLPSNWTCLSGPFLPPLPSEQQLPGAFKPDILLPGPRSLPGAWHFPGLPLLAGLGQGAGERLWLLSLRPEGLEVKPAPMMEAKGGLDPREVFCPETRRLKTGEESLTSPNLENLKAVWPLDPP
# Method in brief: as §1
# ETS2 = molecular target: T11, ETS2 (Homo sapiens, UniProt P15036 1-469)
# T11 sequence: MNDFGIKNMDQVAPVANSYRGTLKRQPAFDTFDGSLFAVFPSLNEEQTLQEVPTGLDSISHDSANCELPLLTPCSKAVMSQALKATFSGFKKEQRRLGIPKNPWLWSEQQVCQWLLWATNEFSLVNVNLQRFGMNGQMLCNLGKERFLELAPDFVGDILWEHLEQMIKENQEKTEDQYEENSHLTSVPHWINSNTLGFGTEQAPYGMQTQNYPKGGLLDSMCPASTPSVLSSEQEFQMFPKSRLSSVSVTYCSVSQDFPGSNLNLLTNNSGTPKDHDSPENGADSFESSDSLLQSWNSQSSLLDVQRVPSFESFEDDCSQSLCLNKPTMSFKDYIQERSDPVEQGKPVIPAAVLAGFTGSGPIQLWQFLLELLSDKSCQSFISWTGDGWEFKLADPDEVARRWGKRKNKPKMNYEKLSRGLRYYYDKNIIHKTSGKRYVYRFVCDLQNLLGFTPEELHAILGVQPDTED
# Method in brief: as §1
# ETV7 = molecular target: T12, ETV7 (Homo sapiens, UniProt Q9Y603 1-341)
# T12 sequence: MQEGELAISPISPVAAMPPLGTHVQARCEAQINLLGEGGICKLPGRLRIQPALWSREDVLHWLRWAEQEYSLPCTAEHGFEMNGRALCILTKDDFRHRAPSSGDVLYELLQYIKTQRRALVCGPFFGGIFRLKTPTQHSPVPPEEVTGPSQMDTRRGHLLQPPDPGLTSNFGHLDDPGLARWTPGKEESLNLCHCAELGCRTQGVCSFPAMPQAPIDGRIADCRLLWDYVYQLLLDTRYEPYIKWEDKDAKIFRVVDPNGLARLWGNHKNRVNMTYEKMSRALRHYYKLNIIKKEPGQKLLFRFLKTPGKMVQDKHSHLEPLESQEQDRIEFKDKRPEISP
# Method in brief: as §1
# ETV3 = molecular target: T13, ETV3 (Homo sapiens, UniProt P41162-2 1-143)
# T13 sequence: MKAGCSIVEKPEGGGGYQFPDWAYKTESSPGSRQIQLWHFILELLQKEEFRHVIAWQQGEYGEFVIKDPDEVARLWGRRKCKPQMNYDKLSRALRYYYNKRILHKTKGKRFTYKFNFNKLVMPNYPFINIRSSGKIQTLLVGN
# Method in brief: as §1
# ETV6 = ETV6 (Homo sapiens, UniProt P41212 1-452)
# Method in brief: as §1
# Sequence of ETV1 (P50549 whole entry): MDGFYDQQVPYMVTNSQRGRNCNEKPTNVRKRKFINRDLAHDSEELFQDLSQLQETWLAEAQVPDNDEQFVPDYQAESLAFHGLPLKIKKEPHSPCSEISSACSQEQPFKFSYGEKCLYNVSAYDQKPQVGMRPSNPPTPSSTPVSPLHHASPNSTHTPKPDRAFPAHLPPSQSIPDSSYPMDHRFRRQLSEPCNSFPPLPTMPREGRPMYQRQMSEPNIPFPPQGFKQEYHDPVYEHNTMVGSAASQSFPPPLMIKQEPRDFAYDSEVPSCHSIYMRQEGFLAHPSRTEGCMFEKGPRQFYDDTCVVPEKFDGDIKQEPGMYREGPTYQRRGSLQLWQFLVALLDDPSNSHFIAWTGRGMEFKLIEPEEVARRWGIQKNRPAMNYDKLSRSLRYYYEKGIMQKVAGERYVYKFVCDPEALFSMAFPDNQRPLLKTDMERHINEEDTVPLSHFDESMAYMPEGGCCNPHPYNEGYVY
# Sequence of ETV6 (P41212 whole entry): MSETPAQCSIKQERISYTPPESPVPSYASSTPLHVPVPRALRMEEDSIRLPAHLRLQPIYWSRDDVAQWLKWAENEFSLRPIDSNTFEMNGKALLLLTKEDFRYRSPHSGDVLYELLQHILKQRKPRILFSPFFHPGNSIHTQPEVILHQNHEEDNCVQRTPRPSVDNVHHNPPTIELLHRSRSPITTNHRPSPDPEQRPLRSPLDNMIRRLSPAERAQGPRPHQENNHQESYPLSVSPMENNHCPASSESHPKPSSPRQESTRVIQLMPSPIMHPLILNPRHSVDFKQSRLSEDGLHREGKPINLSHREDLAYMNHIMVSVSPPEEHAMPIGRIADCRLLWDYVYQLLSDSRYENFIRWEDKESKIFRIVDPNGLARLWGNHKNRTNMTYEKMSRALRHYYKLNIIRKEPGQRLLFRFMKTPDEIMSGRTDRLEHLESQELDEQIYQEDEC
# Sequence of ELF4 (Q99607 whole entry): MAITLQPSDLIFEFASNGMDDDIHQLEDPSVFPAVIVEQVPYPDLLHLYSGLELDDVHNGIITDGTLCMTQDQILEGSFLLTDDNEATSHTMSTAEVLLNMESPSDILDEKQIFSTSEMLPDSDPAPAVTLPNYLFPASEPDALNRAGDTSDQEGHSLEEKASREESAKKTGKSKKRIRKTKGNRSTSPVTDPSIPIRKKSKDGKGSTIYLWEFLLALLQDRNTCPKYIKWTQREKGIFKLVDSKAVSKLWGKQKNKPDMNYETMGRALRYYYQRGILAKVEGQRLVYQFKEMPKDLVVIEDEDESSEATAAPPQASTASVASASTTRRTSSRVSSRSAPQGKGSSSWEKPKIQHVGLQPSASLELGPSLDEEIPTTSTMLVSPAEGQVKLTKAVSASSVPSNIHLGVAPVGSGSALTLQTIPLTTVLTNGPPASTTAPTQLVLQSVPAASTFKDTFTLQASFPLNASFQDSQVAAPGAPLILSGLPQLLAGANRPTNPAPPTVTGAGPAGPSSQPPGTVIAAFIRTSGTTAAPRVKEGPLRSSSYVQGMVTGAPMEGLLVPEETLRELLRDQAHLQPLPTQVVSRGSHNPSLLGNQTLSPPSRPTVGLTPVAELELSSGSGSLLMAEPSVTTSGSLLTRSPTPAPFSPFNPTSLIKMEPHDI
# Sequence of ETV5 (P41161 whole entry): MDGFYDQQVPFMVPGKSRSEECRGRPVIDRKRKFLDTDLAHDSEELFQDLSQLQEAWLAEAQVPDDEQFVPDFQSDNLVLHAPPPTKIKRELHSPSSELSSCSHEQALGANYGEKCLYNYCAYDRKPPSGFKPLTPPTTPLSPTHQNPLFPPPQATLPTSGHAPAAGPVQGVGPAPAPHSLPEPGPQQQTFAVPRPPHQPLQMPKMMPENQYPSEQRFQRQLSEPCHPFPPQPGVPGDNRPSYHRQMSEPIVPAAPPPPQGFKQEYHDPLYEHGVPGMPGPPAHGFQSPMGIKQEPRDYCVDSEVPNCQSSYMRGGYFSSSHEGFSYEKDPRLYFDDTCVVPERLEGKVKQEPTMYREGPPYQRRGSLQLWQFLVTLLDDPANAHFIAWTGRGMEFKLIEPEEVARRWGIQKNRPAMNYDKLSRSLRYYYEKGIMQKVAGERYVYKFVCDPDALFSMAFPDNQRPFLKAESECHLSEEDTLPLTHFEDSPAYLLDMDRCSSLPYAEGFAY
# Sequence of ELF1 (P32519 whole entry): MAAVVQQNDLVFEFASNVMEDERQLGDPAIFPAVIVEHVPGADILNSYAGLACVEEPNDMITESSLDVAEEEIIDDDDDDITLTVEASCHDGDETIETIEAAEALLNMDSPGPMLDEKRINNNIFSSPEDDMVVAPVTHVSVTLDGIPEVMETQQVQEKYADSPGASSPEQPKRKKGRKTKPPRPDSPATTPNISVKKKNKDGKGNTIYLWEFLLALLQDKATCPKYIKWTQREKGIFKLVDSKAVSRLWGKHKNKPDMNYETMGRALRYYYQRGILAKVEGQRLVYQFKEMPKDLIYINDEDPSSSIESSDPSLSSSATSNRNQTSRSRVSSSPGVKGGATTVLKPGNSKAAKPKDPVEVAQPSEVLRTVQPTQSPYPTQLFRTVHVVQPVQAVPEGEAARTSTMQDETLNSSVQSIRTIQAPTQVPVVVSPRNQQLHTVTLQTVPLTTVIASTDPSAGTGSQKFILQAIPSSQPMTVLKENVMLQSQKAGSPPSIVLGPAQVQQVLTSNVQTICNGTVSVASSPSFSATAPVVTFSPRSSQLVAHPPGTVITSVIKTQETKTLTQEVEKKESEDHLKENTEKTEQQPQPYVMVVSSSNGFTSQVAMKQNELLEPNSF
# Sequence of SPIB (Q01892 whole entry): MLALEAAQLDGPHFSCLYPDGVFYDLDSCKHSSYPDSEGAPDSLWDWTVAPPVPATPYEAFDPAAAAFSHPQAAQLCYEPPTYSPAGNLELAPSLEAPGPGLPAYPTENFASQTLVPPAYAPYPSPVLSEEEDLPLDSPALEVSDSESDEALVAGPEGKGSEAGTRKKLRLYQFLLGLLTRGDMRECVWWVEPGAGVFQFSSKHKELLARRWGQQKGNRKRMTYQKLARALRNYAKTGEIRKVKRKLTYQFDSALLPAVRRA
sequence,measurement,setting,value
GGAAGA,binding signal,FLI1,"1.06 fold enrichment (6-mer frequency, TF over GST control)"
same,binding signal,ELK1,"1.16 fold enrichment (6-mer frequency, TF over GST control)"
same,binding signal,GABPA,"1.11 fold enrichment (6-mer frequency, TF over GST control)"
same,binding signal,ERG,"1.2 fold enrichment (6-mer frequency, TF over GST control)"
same,binding signal,ELF1,"1.02 fold enrichment (6-mer frequency, TF over GST control)"
same,binding signal,EHF,"1.3 fold enrichment (6-mer frequency, TF over GST control)"
same,binding signal,SPI1,"1.17 fold enrichment (6-mer frequency, TF over GST control)"
same,binding signal,SPIB,"1.19 fold enrichment (6-mer frequency, TF over GST control)"
same,binding signal,FEV,"1.05 fold enrichment (6-mer frequency, TF over GST control)"
same,binding signal,ETV5,"1.22 fold enrichment (6-mer frequency, TF over GST control)"
same,binding signal,ELF4,"1.06 fold enrichment (6-mer frequency, TF over GST control)"
same,binding signal,ETV2,"1.09 fold enrichment (6-mer frequency, TF over GST control)"
same,binding signal,ELF3,"1.19 fold enrichment (6-mer frequency, TF over GST control)"
same,binding signal,ETV1,"1.2 fold enrichment (6-mer frequency, TF over GST control)"
same,binding signal,ERF,"1.03 fold enrichment (6-mer frequency, TF over GST control)"
same,binding signal,ETV3L,"1.14 fold enrichment (6-mer frequency, TF over GST control)"
same,binding signal,ETS2,"1.18 fold enrichment (6-mer frequency, TF over GST control)"
same,binding signal,ETV7,"1.13 fold enrichment (6-mer frequency, TF over GST control)"
same,binding signal,ETV3,"1.24 fold enrichment (6-mer frequency, TF over GST control)"
same,binding signal,ETV6,"1.26 fold enrichment (6-mer frequency, TF over GST control)"
